This note sets out measurements from ChEMBL document CHEMBL1157539, “Thousands of chemical starting points for antimalarial lead identification” (Nature, 2010).

Holding throughout (assay type): functional
Assay [1] concerns Plasmodium falciparum. Description: GSK_TCMDC: Inhibition of Plasmodium falciparum 3D7 in whole red blood cells, using parasite LDH activity as an index of growth. Test compounds present at 2uM.
Assay [2] deals with Plasmodium falciparum. Description: GSK_TCMDC: Inhibition of Plasmodium falciparum Dd2 in whole red blood cells, using parasite LDH activity as an index of growth. Test compounds present at 2uM.
In assay [3] the test system is HepG2. Description: GSK_TCMDC: Percent inhibition of human HepG2 cell line. Test compounds present at 10uM.

For `COc1ccc2nccc([C@@H](O)CN3CCC(NCc4cc5ccccc5o4)CC3)c2c1.O=C(O)C(=O)O`, the Inhibition (in general, how much of the control response was suppressed) stood at 96% in assay [1], 72% in assay [2] and 17% in assay [3].
For `Clc1ccc(CNc2nc(NCCc3c[nH]cn3)nc(N3CCCC4CCCCC43)n2)cc1` (centres undefined), in that order: 100%, 100% and 10%.
For `Br.C=CCc1cc(Br)ccc1OCCCON1C(N)=NC(N)=NC1(C)C` the same measures were 95%, 97% and 61%.
For `C=C(C)COc1ccc(-c2n[nH]c(C(F)(F)F)c2-c2ccccc2OC)c(O)c1` the same measures were 98%, 72% and 19%.
Regarding `O=C(O)c1ccc2nc(-c3ccccn3)c(-c3ccccn3)nc2c1`, the Inhibition turned out to be 97% in assay [1], 18% in assay [2] and 3% in assay [3].
For `CCNc1cc(C)nc(Nc2ccc(F)cc2)n1`, in that order: 100%, 57% and 1%.
For `NC1=NC(c2ccccc2)(c2ccccc2)C(=O)N1Cc1ccc(-c2cccnc2)cc1.O=CO`, in that order: 99%, 94% and 15%.
For `FC(F)(F)c1ccc2[nH]c(-c3ccc(-c4ccc(CN5CCN(c6ccncc6)CC5)cc4)cc3)nc2c1.O=C(O)C(F)(F)F`, in that order: 100%, 99% and 91%.
Take `Cc1n[nH]c2ccc(-c3cc(OC[C@@H](N)Cc4ccccc4)cnc3-c3ccc(OCc4cccc(F)c4)cc3)cc12.O=C(O)C(F)(F)F`: the Inhibition in assay [1] came to 98%; in assay [2], 59%; in assay [3], 97%.
For `COc1ccc2ncc(F)c(NC(=O)C3CCC(NCc4cc5cc(F)cc(F)c5[nH]4)CC3)c2n1.Cl` (centres undefined) the same measures were 95%, 15% and 18%.
For `CCN(CCCN1CCCCC1)c1cc(C)nc(Nc2cc(C)ccc2C)n1.O=C(O)C(F)(F)F` the same measures were 93%, 42% and 34%.
Consider `C=CC[C@@H](C(=O)OCC)[C@@H]1[C@@H](N(CC=C)C(=O)OC(C)(C)C)CCN1C(=O)OCc1ccccc1`, for which the figures for the Inhibition in assay [1], in assay [2] and in assay [3] were 92%, 68% and 2%, respectively.
For `COCCn1c(-c2cccc(Cl)c2)nn(-c2ccc([N+](=O)[O-])cc2Cl)c1=S`, in that order: 100%, 99% and 2%.
For `CCCCNC(=N)c1ccc(OCCCCCOc2ccc(C(=N)NCCCC)cc2)cc1.Cl` the same measures were 99%, 99% and 19%.
For `Cc1cccc(NC(c2cccs2)c2c(NC(=O)c3ccccc3)sc(C)c2C)n1` (centres undefined) the same measures were 88%, 80% and 0%.
As for `Cc1noc(C)c1-c1ccc2c(Nc3ccc(C(F)(F)F)cc3)c(C(N)=O)cnc2c1.Cl`, the values for the Inhibition in assay [1], in assay [2] and in assay [3] were 100%, 95% and 1%, respectively.
For `O=C(Nc1ccc2ccccc2n1)c1ccccc1-c1ccccc1` the same measures were 90%, 83% and 14%.
Turning to `COc1ccc(-c2cnc(N)c(-c3nc4cc(Br)ccc4[nH]3)c2)cc1.O=C(O)C(F)(F)F`, the figures for the Inhibition in assay [1], in assay [2] and in assay [3] were 100%, 3% and 42%, respectively.
For `O=C(O)C(F)(F)F.Oc1ccc(CCNc2nc(NCc3ccc4cc(Cl)ccc4c3)nc(N3CCNCC3)n2)cc1`, the Inhibition was 92% in assay [1], 38% in assay [2] and 14% in assay [3].
For `O=C(NC1CCCCC1)C(c1cccs1)N(CCc1ccccc1)C(=O)c1ccco1` (centres undefined) the same measures were 92%, 63% and 0%.
For `O=S(=O)(c1ccc2cc[nH]c2c1)N1CCC[C@@H]1CCN1CCC(c2c[nH]c3cnccc23)CC1`, in that order: 95%, 0% and 13%.
For `Cc1cc(OCCN2CCCCC2)ccc1NC(=O)c1cccc2c(=O)n(Cc3ccc(Cl)cc3)cnc12`, in that order: 88%, 56% and 100%.
In the case of `CC(CNC(=O)[C@H]1CNCCN1C(=O)CCCc1ccccc1)c1ccccc1.O=C(O)C(F)(F)F` (some centres undefined), the results for the Inhibition in assay [1], in assay [2] and in assay [3] were 94%, 1% and 12%, respectively.
With `O=C(O)C(F)(F)F.c1cc(CN2CCCCC2)cc(-c2ccc(-c3nc4ccccc4[nH]3)s2)c1`, the Inhibition in assay [1] was determined as 100%; in assay [2] it was 100%; in assay [3], 11%.
For the compound `O=C(O)C(F)(F)F.O=[N+]([O-])c1cccc(CNC2CCN(Cc3ccc(-c4ccccc4)cc3)CC2)c1`, the Inhibition is 100% in assay [1], 96% in assay [2] and 25% in assay [3].
For `O=C(Nc1ccc(-c2cccc(-c3nc4cc(F)ccc4[nH]3)c2)cc1)c1cnn2cccnc12` the same measures were 98%, 25% and 10%.
For `CC(C)CNCc1cccc(-c2cccc(CN(CCCN3CCN(C)CC3)C(=O)/C=C/c3ccccc3)c2)c1.O=C(O)C(F)(F)F`, in that order: 90%, 88% and 44%.
For `Cc1ccc(C(=O)Nc2ccc(-c3nc4ccccc4[nH]3)cc2)cc1S(=O)(=O)N1CCOCC1`, in that order: 90%, 16% and 56%.
